Source: PubChem BioAssay
“And” between values parts separate entries of the source, which are not always exact repeats. Equal entries are not always repeated. The source made the active and inactive calls.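 Rule for the calls, unless noted: active = at least 20% inhibition of 6-phosphogluconate dehydrogenase activity; inactive = the rest.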

How the values were obtained:
[1] = polyglutamine-triggered caspase-3 activation inhibitors, cell-based (AID 1583); conditions: polyglutamine-induced caspase-3 activation, cell assay; stronger effect = higher value;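 tested at 10 µM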
[2] = suppressors of polyQ aggregation in yeast, 75Q-TubU reporter (AID 1593); conditions: Yeast 75Q polyglutamine aggregation reporter
[3] = biological target: 6-phosphogluconate dehydrogenase, decarboxylating (Homo sapiens) (UniProt P52209); test: 6PGD enzyme inhibitors, primary screen, biochemical, human, recombinant enzyme, NADPH absorbance (AID 1159550); conditions: recombinant 6PGD, NADPH absorbance 341 nm; at 10 µM; stronger effect = higher value
6-phosphogluconate dehydrogenase, decarboxylating (Homo sapiens), sequence (P52209 whole entry, looked up): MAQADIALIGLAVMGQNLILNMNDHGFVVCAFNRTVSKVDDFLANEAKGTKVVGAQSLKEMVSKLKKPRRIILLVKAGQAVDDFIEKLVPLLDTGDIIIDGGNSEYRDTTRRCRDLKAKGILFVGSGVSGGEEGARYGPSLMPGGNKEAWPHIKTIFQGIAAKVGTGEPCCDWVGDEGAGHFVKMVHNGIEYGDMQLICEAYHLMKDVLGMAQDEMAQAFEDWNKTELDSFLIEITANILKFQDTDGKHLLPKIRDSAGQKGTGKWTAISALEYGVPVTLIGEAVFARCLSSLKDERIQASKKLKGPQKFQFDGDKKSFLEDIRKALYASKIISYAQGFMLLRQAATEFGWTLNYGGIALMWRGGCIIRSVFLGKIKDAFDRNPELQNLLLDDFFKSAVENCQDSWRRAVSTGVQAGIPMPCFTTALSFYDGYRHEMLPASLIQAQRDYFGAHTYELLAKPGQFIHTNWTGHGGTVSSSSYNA

[4] = differential killing of epithelial or mesenchymal cells, primary screen, imaging, PC-3E GFP, TEM4-18 mCherry, co-culture (AID 1345086;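 active = compounds killing one labelled cell type while sparing the other, by normalised counts and ratio limits, not self-fluorescent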;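 for all read-outs here: cells exposed to compound for 72 h before imaging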;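 for red/green cell ratio (normalised): normalised mesenchymal count divided by normalised epithelial count so high means epithelial killing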); conditions: imaging cell counts, at 1 µM; for red/green cell ratio (normalised): actives lie on both sides
[5] = tested on: Aerobactin synthetase IucA (Klebsiella pneumoniae hvKP1); test: Biochemical IucA enzyme inhibition primary screen of the Spectrum library (AID 1346200; call rule not given here;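 note: 100% = wells without compound and 0% = wells lacking enzyme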); conditions: malachite green pyrophosphate, A620, at 8 µM, stronger effect = lower value
[6] = biological target: NAD(+) hydrolase SARM1 (Homo sapiens) (UniProt Q6SZW1); test: SARM1 TIR NADase inhibitors, cell lysate, NAD-Glo luminescence (AID 1508614;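 active = compound whose remaining NAD level is above about 45 nM, limit read from the data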;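 note: higher remaining NAD means stronger inhibition of SARM1 NADase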); conditions: SAM-TIR HEK293T lysate NADase, at 1 µM, stronger effect = higher value
NAD(+) hydrolase SARM1 (Homo sapiens), sequence (Q6SZW1 whole entry, looked up, the tested form may be a part): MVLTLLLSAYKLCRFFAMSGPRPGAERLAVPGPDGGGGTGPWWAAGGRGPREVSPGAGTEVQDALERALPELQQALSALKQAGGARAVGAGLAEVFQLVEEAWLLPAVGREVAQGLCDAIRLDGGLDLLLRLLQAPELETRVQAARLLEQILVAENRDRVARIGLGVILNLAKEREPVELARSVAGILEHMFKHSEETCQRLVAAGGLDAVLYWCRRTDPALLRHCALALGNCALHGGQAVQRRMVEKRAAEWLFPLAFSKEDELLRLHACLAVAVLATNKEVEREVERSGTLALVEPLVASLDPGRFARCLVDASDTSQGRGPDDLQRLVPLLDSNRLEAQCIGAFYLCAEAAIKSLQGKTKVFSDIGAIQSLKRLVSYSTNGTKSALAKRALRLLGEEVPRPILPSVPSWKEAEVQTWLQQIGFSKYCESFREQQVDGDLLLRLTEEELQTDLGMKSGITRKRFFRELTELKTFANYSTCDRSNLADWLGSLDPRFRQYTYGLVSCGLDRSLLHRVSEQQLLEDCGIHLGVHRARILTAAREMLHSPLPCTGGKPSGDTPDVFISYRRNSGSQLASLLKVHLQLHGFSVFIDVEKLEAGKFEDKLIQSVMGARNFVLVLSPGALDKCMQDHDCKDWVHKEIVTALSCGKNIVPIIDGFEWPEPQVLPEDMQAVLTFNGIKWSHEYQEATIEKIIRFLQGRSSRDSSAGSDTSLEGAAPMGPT

[7] = biological target: Mitogen-activated protein kinase 7 (Homo sapiens) (UniProt Q13164); test: ERK5 transactivation activators in reporter cells, primary screen, cell-based, HTS (AID 1508626;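 active = luciferase signal above three times the same-plate solvent-only control wells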;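 note: luciferase driven by Gal4-ERK5 fusion binding five Gal4 sites before minimal TATA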); conditions: HeLa Gal4-ERK5 transactivation, 18 h, at 5 µM, stronger effect = higher value
Mitogen-activated protein kinase 7 (Homo sapiens), sequence (Q13164 whole entry, looked up, the tested form may be a part): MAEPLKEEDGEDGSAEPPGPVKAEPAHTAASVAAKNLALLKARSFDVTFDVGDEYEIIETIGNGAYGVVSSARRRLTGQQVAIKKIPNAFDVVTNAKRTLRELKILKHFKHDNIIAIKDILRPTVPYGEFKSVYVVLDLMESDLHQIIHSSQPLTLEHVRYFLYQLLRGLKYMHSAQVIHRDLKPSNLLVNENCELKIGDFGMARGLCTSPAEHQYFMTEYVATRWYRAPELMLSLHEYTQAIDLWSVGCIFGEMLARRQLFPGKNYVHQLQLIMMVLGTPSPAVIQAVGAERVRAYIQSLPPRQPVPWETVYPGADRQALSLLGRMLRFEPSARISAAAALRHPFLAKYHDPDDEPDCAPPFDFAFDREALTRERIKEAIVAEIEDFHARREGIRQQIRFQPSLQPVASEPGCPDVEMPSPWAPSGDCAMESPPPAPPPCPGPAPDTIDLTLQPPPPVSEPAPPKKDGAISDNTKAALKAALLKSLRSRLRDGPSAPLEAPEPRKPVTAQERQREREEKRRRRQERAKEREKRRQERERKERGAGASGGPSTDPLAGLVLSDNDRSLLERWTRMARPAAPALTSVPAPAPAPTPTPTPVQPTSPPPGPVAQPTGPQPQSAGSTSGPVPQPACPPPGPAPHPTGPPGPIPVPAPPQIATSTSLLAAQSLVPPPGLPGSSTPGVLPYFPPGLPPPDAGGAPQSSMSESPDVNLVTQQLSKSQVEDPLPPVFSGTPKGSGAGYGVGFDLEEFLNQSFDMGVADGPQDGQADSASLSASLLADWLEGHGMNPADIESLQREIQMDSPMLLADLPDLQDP

[8] = viability rescue of complex I mutant cybrids, primary screen, cell-based, galactose medium, ATP luminescence (AID 1645843;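 active = z-score of at least 1.8 in each of two replicates, scored against plate mean and spread of sample wells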;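 note: positive z means more ATP and so rescue of galactose-driven cybrid death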); conditions: complex I mutant cybrid cells, 72 h, stronger effect = higher value
[9] = liver-stage malaria parasite growth inhibition, primary screen, cell-based, HepG2, luciferase luminescence, HepG2 viability (AID 624349; in the data active = parasite load remaining mostly below about 12%, no sharp cut-off; inactive = mostly above about 10%;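 note: 100% = mean of DMSO negative control wells on the same plate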); conditions: P. berghei liver stage in HepG2, luciferase luminescence, concentration not given here; parasite load remaining: stronger effect = lower value; viability: measured here: HepG2 viability without parasites
[10] = survival rescue of mitochondrial mutant cells in low glucose, primary screen, MELAS cybrids, Rieske KO mouse fibroblasts, CellTiter-Glo (AID 1508586;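 active = mean z-score across replicates of 1.96 or higher in either the MELAS or the Rieske mutant cell line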;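 note: z relative to plate mean and SD of compound and empty wells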)
[11] = sensitizers of A549 cells to miR-34 induction, primary screen, imaging, A549 dox-inducible miR-34, nuclei and caspase counts (AID 1347080;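 active = compounds whose cell count with miR-34 switched on is under 0.7 times the count with it off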); conditions: A549 miR-34 inducible, Hoechst nuclei count, 48 h
[12] = hESC survival regulators, cell-based (AID 493140; call rule not given here;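 note: cells exposed to compounds for four days before counting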); conditions: human embryonic stem cell survival screen; stronger effect = higher value
[13] = measured here: epithelial PC-3E GFP cell survival
[14] = measured here: mesenchymal TEM4-18 mCherry cell survival
[15] = MELAS cybrid survival, CellTiter-Glo 48 h, stronger effect = higher value
[16] = Rieske KO mouse fibroblast survival, CellTiter-Glo 72 h
[17] = measured here: relative caspase fold change +Dox/-Dox
[18] = measured here: total cells with miR-34 induction, stronger effect = lower value
[19] = measured here: total cells without miR-34 induction

In the case of Clc1ccc(COC(Cn2ccnc2)c2ccc(Cl)cc2Cl)c(Cl)c1 (stereo unspecified), the inhibition [1] is reported as 16.3%, the score [2] is reported as -0.06 and the inhibition [3] is reported as -24.1% (inactive). For the same compound, the red/green cell ratio (normalised) [4] was 1.04 (inactive), the normalised cell number [4, 13] was 0.94 and the normalised cell number [4, 14] was 0.97. The activity remaining [5] was 98.2% (inactive), the remaining NAD [6] was 10 nM (inactive) and the luciferase signal [7] was 48 AU (inactive). For the same compound, the z-score [8] was -1.52 (inactive) and -2.01 (inactive).
In the case of CC[C@@H](CO)NC(=O)[C@@H]1C=C2c3cccc4[nH]cc(c34)C[C@H]2N(C)C1, the inhibition [1] is reported as 8.64%, the score [2] is reported as 1.38 and the parasite load remaining [9] is reported as 65.8% (inactive) and 65.3% (inactive) and 59.9% (inactive). For the same compound, the viability [9] was 103% and 77.1% and 98.3%, the inhibition [3] was 10.6% (inactive) and the red/green cell ratio (normalised) [4] was 0.98 (inactive). The normalised cell number [4, 13] was 0.88, the normalised cell number [4, 14] was 0.87 and the activity remaining [5] was 97% (inactive). For the same compound, the z-score [10, 15] was 0.332 (inactive), the z-score [10, 16] was 0.352 and the remaining NAD [6] was 10 nM (inactive). The luciferase signal [7] was 60 AU (inactive) and the z-score [8] was 0.87 (inactive) and -0.035 (inactive).
For ClC(Cl)=C(c1ccc(Cl)cc1)c1ccc(Cl)cc1, the inhibition [3] was -15% (inactive).
With CCOP(=S)(OCC)SCSCC the inhibition [3] was 7.84% (inactive).
With CC(C)CC(N(C)C)C1(c2ccc(Cl)cc2)CCC1 (stereo unspecified) the inhibition [3] was 14.3% (inactive), the red/green cell ratio (normalised) [4] was 1.04 (inactive) and the normalised cell number [4, 13] was 0.98. The normalised cell number [4, 14] was 1.02, the activity remaining [5] was 121% (inactive) and the z-score [10, 15] was 0.37 (inactive) and 0.394 (inactive). The z-score [10, 16] was 0.153 and 0.475, the remaining NAD [6] was 10 nM (inactive) and the luciferase signal [7] was 60 AU (inactive). For the same compound, the z-score [8] was -1.39 (inactive) and -1.34 (inactive) and -2.03 (inactive).
With CNC(=O)O/N=C/C(C)(C)SC the inhibition [3] was -1.92% (inactive).
In the case of COc1ccc(C[C@H]2NC[C@H](O)[C@H]2OC(C)=O)cc1, the inhibition [1] is reported as 72.2%, the score [2] is reported as 0.1 and the parasite load remaining [9] is reported as -43.5% (inactive) and -0.655% (inactive). For the same compound, the viability [9] was 60.3% and 76.2%, the inhibition [3] was -19.6% (inactive) and the red/green cell ratio (normalised) [4] was 0.63 (inactive). The normalised cell number [4, 13] was 0.16, the normalised cell number [4, 14] was 0.1 and the activity remaining [5] was 92.2% (inactive). For the same compound, the fold change ([11]; stronger effect = lower value) was 0.919 (inactive) and 1.04 (inactive), the fold change [11, 17] was 1.66 and the cell count [11, 18] was 1170 and 1230. For the same compound, the cell count [11, 19] was 1270 and 1190, the luciferase signal [7] was 16 AU (inactive) and the z-score [8] was -0.88 (inactive).
In the case of C=C(C)[C@H]1Cc2c(ccc3c(=O)c4c(oc23)COc2cc(OC)c(OC)cc2-4)O1, the inhibition [3] is reported as -6.24% (inactive).
In the case of ClC1=C(Cl)[C@]2(Cl)[C@H]3[C@H]([C@@H]4C=C[C@H]3C4)[C@@]1(Cl)C2(Cl)Cl, the inhibition [3] is reported as 6.64% (inactive).
In the case of C=C[C@H]1CN2CC[C@H]1C[C@@H]2[C@@H](O)c1ccnc2ccccc12, the parasite load remaining [9] is reported as 63% (inactive), the viability [9] is reported as 116% and the inhibition [3] is reported as -5.19% (inactive). For the same compound, the fold change ([11]; stronger effect = lower value, cell number ratio, induced over uninduced) was 0.868 (inactive), the fold change [11, 17] was 1.48 and the cell count [11, 18] was 8930. For the same compound, the cell count [11, 19] was 10300, the remaining NAD [6] was 10 nM (inactive) and the luciferase signal [7] was 40 AU (inactive).
With C[C@H]1CC[C@]2(NC1)O[C@H]1C[C@H]3[C@@H]4CC[C@H]5C[C@@H](O[C@@H]6O[C@H](CO)[C@H](O[C@@H]7O[C@H](CO)[C@@H](O)[C@H](O[C@@H]8OC[C@@H](O)[C@H](O)[C@H]8O)[C@H]7O[C@@H]7O[C@H](CO)[C@@H](O)[C@H](O)[C@H]7O)[C@H](O)[C@H]6O)CC[C@]5(C)[C@H]4CC[C@]3(C)[C@H]1[C@@H]2C the inhibition [3] was 1.84% (inactive).
With COc1cc2c(cc1OC)-c1c(oc3c4c(ccc3c1=O)OC(C(C)C)C4)CO2 (stereo unspecified) the inhibition [3] was -6.79% (inactive), the red/green cell ratio (normalised) ([4]; counts scaled to control wells, 1 = unselective) was 0.93 (inactive) and the normalised cell number [4, 13] was 0.99. The normalised cell number [4, 14] was 0.92.
For CCC1C2CC3C4N(C)c5ccccc5C45CC(C2C5O)N3C1O (stereo unspecified), the inhibition [3] was 6.73% (inactive).
With CC(C)=CCC[C@]1(C)C=Cc2c(O)c3c(c(CC=C(C)C)c2O1)O[C@]12C(=C[C@@H]4C[C@H]1C(C)(C)O[C@@]2(C/C=C(/C)C(N)=O)C4=O)C3=O the inhibition [3] was -5.75% (inactive).
In the case of O=C1CC[C@@]2(O)[C@H]3Cc4ccc(O)c5c4[C@@]2(CCN3CC2CC2)[C@H]1O5, the survival [12] is reported as 16.1 (inactive), the inhibition [3] is reported as 9.6% (inactive) and the fold change ([11]; stronger effect = lower value) is reported as 0.971 (inactive) and 0.94 (inactive) and 0.843 (inactive). The fold change [11, 17] was 1.34 and 1.14 and 0.908, the cell count [11, 18] was 11000 and 9230 and 9370 and the cell count [11, 19] was 11300 and 9820 and 11100. For the same compound, the z-score [10, 15] was 0.477 (inactive) and 0.601 (inactive), the z-score [10, 16] was 0.069 and -0.0949 and the remaining NAD [6] was 10 nM (inactive). For the same compound, the luciferase signal [7] was 48 AU (inactive) and the z-score [8] was 0.66 (inactive) and 0.275 (inactive).
